Here are results for nine compounds from PubChem BioAssay (NCATS).

Experiment [1] is described as follows: qHTS Assay for Identification of Small Molecule Agonists for Hypoxia Response Element Signaling Pathway (AID 914; active = well fitted activation curve with a large enough effect in the signal ratio, with a control signal flat, not every such curve was filed as active; the % refers to the signal ratio; note: % of control where 0% means no effect). Conditions: ME-180 (cervical carcinoma) HRE-bla reporter, beta-lactamase ratio, CoCl2, 17 h; activation: stronger effect = higher value. The method, boiled down: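 A beta-lactamase reporter under hypoxia response element control in ME-180 cells served as the system. Compound titrations plus EC50 CoCl2 ran 17 h at 37 degrees Celsius; AC50 values were fitted from %Activity.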
On the technique in general: qHTS replaces the single test concentration by a dilution series.

Experiment [2] in a line: Confirmation and Secondary Assay for Modulators of Hemoglobin Beta Chain Splicing at IVS2 654 locus (AID 910).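 Note: per-well total GFP intensity by laser scanning cytometry after 2-day treatment; % of control where 0% means no effect.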 Conditions: HeLa EGFP-654 splicing reporter, GFP fluorescence, 48 h; series mostly up to 46.1 µM. The method, boiled down:
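HeLa cells stably carrying EGFP interrupted by mutant beta-globin IVS2-654 intron (CMV-driven) were treated with compound for 2 days at 37C; corrected splicing was scored as total peak GFP intensity per well (488 nm excitation, 500-520 nm emission).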

A short description of experiment [3]: Confirmation and Secondary Assay for Modulators of Hemoglobin Beta Chain Splicing at IVS2 705 locus (AID 930). Note: % of control where 0% means no effect. The note with it: HeLa EGFP-705 splicing reporter, GFP fluorescence, 48 h; series mostly up to 46.1 µM. The method, boiled down: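 Fluorescence gain (488 nm laser, 500-520 nm PMT) reflects restored correct splicing of a mutant IVS2-705 intron inside EGFP in stably transfected HeLa cells after 2-day compound treatment.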

Experiment [4] is described as follows: qHTS profiling of the MIPE4 collection as inhibitors of Plasmodium falciparum (3D7) proliferation (AID 743344; call rule not given here;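 note: scaled between DMSO vehicle wells and 0.29 µM artemisinin as full inhibition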). The note with it: P. falciparum 3D7 in erythrocytes, SYBR Green DNA fluorescence, 72 h; at 9.64 µM (top of the series). The method, boiled down:
(§1)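 Erythrocytes infected with P. falciparum (0.3% parasitemia, 2.5% hematocrit) incubated with compounds 72 h at 37 C, 5% CO2. Lysis with saponin/Triton buffer containing SYBR Green I, overnight at room temperature in the dark; DNA fluorescence (485/535 nm) normalised to 0.29 uM artemisinin and DMSO.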

Experiment [5] can be described thus: qHTS profiling of the MIPE4 collection as inhibitors of Plasmodium falciparum (DD2) proliferation (AID 743345; call rule not given here). Conditions: P. falciparum Dd2 in erythrocytes, SYBR Green DNA, 72 h; at 9.64 µM (top of the series). The method, boiled down:
as §1

A short description of experiment [6]: qHTS profiling of the MIPE4 collection as inhibitors of Plasmodium falciparum (DD2) proliferation (Rep 2) (AID 743346; call rule not given here). The note with it: P. falciparum Dd2 in erythrocytes, SYBR Green DNA, 72 h; at 9.64 µM (top of the series). The method, boiled down: as §1
A short description of experiment [7]: qHTS profiling of the MIPE4 collection as inhibitors of Plasmodium falciparum (HB3) proliferation (AID 743347; call rule not given here;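 note: plate controls were DMSO vehicle wells for no effect and artemisinin wells for full effect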). The note with it: P. falciparum HB3 in erythrocytes, SYBR Green DNA, 72 h; at 9.64 µM (top of the series). The method, boiled down: as §1

Results filed as inconclusive are left out. Activity calls are given as the source filed them. Unless noted, calls come from the whole dose curve; as a rule, active = well fitted activation curve with a large enough effect; inconclusive = small, poorly fitted or top-dose-only effect; inactive = flat fitted curve, though single readings scatter.

Consider `COc1ccc([C@@H]2CC(=O)c3c(O)cc(O[C@H]4O[C@@H](CO[C@H]5O[C@@H](C)[C@@H](O)[C@@H](O)[C@@H]5O)[C@@H](O)[C@@H](O)[C@@H]4O)cc3O2)cc1O`, for which, in experiment [1], the activation is -3.87% (inactive).

On to `COc1cc2c(cc1OC)-c1cc3ccc(OC)c(OC)c3c[n+]1CC2`, for which the Potency result in experiment [2] and in experiment [3] was “inactive” throughout.

Take `CO/N=C(\C(=O)N[C@@H]1C(=O)N2C(C(=O)O)=C(COC(N)=O)CS[C@@H]12)c1ccco1`: the activation in experiment [1] is 3.41% (inactive).

`CO[C@H]1C=CO[C@]2(C)Oc3c(C)c(O)c4c(O)c(c5c(c4c3C2=O)NC2(CCN(CC(C)C)CC2)N=5)=NC(=O)C(C)=CC=C[C@@H](C)[C@@H](O)[C@@H](C)[C@@H](O)[C@@H](C)[C@@H](OC(C)=O)[C@@H]1C` had a parasite growth, % of DMSO control in experiment [4] of 68.3%. In addition, in experiment [5], the parasite growth remaining, % of DMSO control (lower = more inhibition) stood at 68.3%. Moreover, the parasite growth, % of control (lower = inhibition) in experiment [6] was found to be 36%. The same compound gave a growth, % of control in experiment [7] of 93.1%.

In the case of `N#Cc1cccc(-c2cncnc2-n2ccnc2)c1`, the Potency entry in experiment [2] and in experiment [3] was “inactive” each time.

With `CC(=O)N[C@H](CS)C(=O)O`, the Potency entry in experiment [2] and in experiment [3] was “inactive” in each case.

For `CN(C)c1ccc(-c2nccc(NCc3ccccc3)n2)cc1`, the Potency result in experiment [2] and in experiment [3] was “inactive” each time.

Consider `C[C@@H]1Cc2ccccc2N1NC(=O)c1ccc(Cl)c(S(N)=O)c1` (stereo partly specified), for which the activation in experiment [1] is 7.68% (inactive).

`CC[C@H]1NC(=O)c2cc(S(N)(=O)=O)c(Cl)cc2N1`: in experiment [1], the activation is 3.52% (inactive).
